# Measurements published in article PMC5700166.
# How the values were obtained:
# Experiment in all cases: protein-binding microarray (PBM); PBM: ~300 nM protein, 6 mM HEPES pH 7.8, 80 mM KCl, 0.5 mM EDTA, 0.5 mM EGTA, 6% glycerol, 35 ng/ul poly-dIdC, 1% milk, 1 h, room temperature; Ap Aiptasia and Nv Nematostella (sea anemones) / Co Capsaspora / Aq Amphimedon (sponge) / Dm Drosophila / Hu human; RHD is the Rel homology domain; high values mean tight binding
# Details in all cases: dsDNA, one strand shown
# [1] = target: T1, GST-Dm-Relish (Drosophila melanogaster, UniProt Q94527 99-473)
# T1 sequence: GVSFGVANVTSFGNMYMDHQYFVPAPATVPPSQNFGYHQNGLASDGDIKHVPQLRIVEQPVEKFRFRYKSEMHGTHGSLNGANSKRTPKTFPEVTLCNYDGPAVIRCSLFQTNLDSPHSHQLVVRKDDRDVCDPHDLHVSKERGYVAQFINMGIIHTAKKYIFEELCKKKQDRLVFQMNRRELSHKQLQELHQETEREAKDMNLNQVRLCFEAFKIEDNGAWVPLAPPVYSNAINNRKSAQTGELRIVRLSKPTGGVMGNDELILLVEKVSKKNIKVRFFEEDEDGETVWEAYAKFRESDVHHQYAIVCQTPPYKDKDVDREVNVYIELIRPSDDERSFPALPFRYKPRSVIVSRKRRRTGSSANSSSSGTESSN
# [2] = target: T2, GST-Aq-NF-kB (Amphimedon queenslandica, UniProt A9Y5G7 2-389)
# T2 sequence: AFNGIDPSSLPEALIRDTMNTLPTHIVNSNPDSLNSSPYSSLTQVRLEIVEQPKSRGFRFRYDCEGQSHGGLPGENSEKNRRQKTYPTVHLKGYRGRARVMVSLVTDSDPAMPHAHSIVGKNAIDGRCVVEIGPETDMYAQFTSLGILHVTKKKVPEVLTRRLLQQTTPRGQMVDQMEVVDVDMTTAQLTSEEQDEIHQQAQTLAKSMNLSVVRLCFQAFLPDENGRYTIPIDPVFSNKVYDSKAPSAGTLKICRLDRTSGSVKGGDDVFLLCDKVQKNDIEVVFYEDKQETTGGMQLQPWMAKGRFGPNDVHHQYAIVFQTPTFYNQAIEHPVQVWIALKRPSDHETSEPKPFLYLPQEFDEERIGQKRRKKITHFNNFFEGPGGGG
# [3] = target: T3, GST-Co-NF-kB (Capsaspora owczarzaki, UniProt F1ARL5 200-546)
# T3 sequence: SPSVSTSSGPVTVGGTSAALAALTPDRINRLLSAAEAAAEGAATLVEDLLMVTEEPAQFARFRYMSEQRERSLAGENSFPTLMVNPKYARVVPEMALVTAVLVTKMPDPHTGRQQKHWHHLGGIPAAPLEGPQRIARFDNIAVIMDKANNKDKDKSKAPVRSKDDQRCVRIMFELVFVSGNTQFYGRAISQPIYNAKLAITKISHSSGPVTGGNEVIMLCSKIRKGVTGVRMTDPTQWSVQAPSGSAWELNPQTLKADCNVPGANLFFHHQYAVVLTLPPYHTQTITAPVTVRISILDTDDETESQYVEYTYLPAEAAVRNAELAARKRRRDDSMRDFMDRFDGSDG
Sequence,binding signal [1] [z-score],binding signal [2] [z-score],binding signal [3] [z-score]
CCGATTAACATCAAGTACTTTCCTGATGTTAATCGGGTCTTGATTCGCTTGACGCTGCTG,5.26,1.81,
CCGATTAACATCAAAAAAACTCCTGATGTTAATCGGGTCTTGATTCGCTTGACGCTGCTG,3.63,1.83,
CCGATTAACATCACGGAAATTTCTGATGTTAATCGGGTCTTGATTCGCTTGACGCTGCTG,1.36,2.5,1.12
CCGATTAACATCAAAAAATTCCGTGATGTTAATCGGGTCTTGATTCGCTTGACGCTGCTG,2.44,2.61,1.34
CCGATTAACATCAAAAAATCTCCTGATGTTAATCGGGTCTTGATTCGCTTGACGCTGCTG,1.02,1.21,
CCGATTAACATCACGGAAAAACCTGATGTTAATCGGGTCTTGATTCGCTTGACGCTGCTG,2.16,3.55,
CCGATTAACATCAGCGGAAATCCTGATGTTAATCGGGTCTTGATTCGCTTGACGCTGCTG,1.26,1.07,
CCGATTAACATCAATGGGTTTCCTGATGTTAATCGGGTCTTGATTCGCTTGACGCTGCTG,2.98,1.07,
CCGATTAACATCAAGGAAAGTACTGATGTTAATCGGGTCTTGATTCGCTTGACGCTGCTG,4.7,2.33,
CCGATTAACATCAAAAAAAATCCTGATGTTAATCGGGTCTTGATTCGCTTGACGCTGCTG,3.09,2.68,
CCGATTAACATCAATAAAATTCCTGATGTTAATCGGGTCTTGATTCGCTTGACGCTGCTG,1.81,1.79,
CCGATTAACATCATAAAATTCCATGATGTTAATCGGGTCTTGATTCGCTTGACGCTGCTG,1.32,1.26,
CCGATTAACATCACGGAAACCACTGATGTTAATCGGGTCTTGATTCGCTTGACGCTGCTG,3.59,1.46,
CCGATTAACATCAGGTATTTCCATGATGTTAATCGGGTCTTGATTCGCTTGACGCTGCTG,2.79,3.5,
CCGATTAACATCACGGAATTGCCTGATGTTAATCGGGTCTTGATTCGCTTGACGCTGCTG,1.01,1.14,
CCGATTAACATCAAAAATTTTCCTGATGTTAATCGGGTCTTGATTCGCTTGACGCTGCTG,2.62,1.81,1.7

Sequence,binding signal [1] [z-score],binding signal [2] [z-score],binding signal [3] [z-score]
CCGATTAACATCAGGTAAGTCCATGATGTTAATCGGGTCTTGATTCGCTTGACGCTGCTG,1.83,2.33,
CCGATTAACATCAGGAATTCCACTGATGTTAATCGGGTCTTGATTCGCTTGACGCTGCTG,3.07,1.57,
CCGATTAACATCACAGAATTTCCTGATGTTAATCGGGTCTTGATTCGCTTGACGCTGCTG,1.09,1.36,
CCGATTAACATCAAGGAAATTCCTGATGTTAATCGGGTCTTGATTCGCTTGACGCTGCTG,2.23,4.14,
CCGATTAACATCAGGAAAGGCCATGATGTTAATCGGGTCTTGATTCGCTTGACGCTGCTG,1.29,1.31,
CCGATTAACATCAAGTAATTTCCTGATGTTAATCGGGTCTTGATTCGCTTGACGCTGCTG,2.36,1.18,
CCGATTAACATCACGAAAATTCCTGATGTTAATCGGGTCTTGATTCGCTTGACGCTGCTG,1.12,1.41,
CCGATTAACATCAAAAAATTCCATGATGTTAATCGGGTCTTGATTCGCTTGACGCTGCTG,2.59,1.71,
CCGATTAACATCACCGGATTTCCTGATGTTAATCGGGTCTTGATTCGCTTGACGCTGCTG,1.86,1.54,
CCGATTAACATCAAGGAATTCCGTGATGTTAATCGGGTCTTGATTCGCTTGACGCTGCTG,1.78,1.75,
CCGATTAACATCAGGAAAGTCCATGATGTTAATCGGGTCTTGATTCGCTTGACGCTGCTG,3.2,3.71,
CCGATTAACATCAAGGAATTCCATGATGTTAATCGGGTCTTGATTCGCTTGACGCTGCTG,2.32,1.54,
CCGATTAACATCAGGATTTTTCATGATGTTAATCGGGTCTTGATTCGCTTGACGCTGCTG,1.76,1.09,
CCGATTAACATCAAAATTTCCACTGATGTTAATCGGGTCTTGATTCGCTTGACGCTGCTG,1.61,1.15,
CCGATTAACATCAGGAGTTTCCATGATGTTAATCGGGTCTTGATTCGCTTGACGCTGCTG,1.28,2.43,
